High-throughput results deposited in PubChem BioAssay by several laboratories.
Shown are actives, neighbours in structure and some others; about 0.82% of the full set was active somewhere.
RTF Ca sens inh – cardiac RTF calcium desensitization | P19429+P45379 | IANBD-labeled cardiac RTF, Ca2+ fluorescence | inhibition, % at 7.15 µM | 340,000 compounds, 0.12% hits;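 active = inhibition above the mean inhibition of all tested compounds plus 3 SD, cut at about 17% in these data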;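 note: assay run at fixed EC70 calcium of 1.6 mM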
Keap1-Nrf2 PPI – Keap1-Nrf2 (human) interaction inhibition; inhibition, % at 9.4 µM; Q14145; 340,000 compounds, 0.15% hits; AID 504523; Keap1 Kelch-Nrf2 peptide fluorescence polarization, 1536-well; in the data active = inhibition above about 12%;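 note: human Keap1 Kelch domain with fluorescein labeled Nrf2 9mer peptide probe; higher means more block of Keap1 binding to Nrf2 peptide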
LANA DNA inh – inhibitors of KSHV LANA C-terminal domain DNA binding; MBP-C-LANA/FAM-LBS DNA binding, fluorescence polarization; inhibition, % at 9 µM; 340,000 compounds, 0.078% hits;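 active = highest replicate inhibition at or above 60% at 9 µM, even if other replicates fall short; inactive = all replicates below 60% inhibition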
eLon inh – E. coli protease La inhibition. P0A9M0. purified E. coli Lon protease, fluorescence polarization. inhibition, % at 7.94 µM. 360,000 compounds, 0.42% hits; in the data active = inhibition above about 13%, passing the limit was not always enough
Target sequence (P0A9M0 whole entry, looked up): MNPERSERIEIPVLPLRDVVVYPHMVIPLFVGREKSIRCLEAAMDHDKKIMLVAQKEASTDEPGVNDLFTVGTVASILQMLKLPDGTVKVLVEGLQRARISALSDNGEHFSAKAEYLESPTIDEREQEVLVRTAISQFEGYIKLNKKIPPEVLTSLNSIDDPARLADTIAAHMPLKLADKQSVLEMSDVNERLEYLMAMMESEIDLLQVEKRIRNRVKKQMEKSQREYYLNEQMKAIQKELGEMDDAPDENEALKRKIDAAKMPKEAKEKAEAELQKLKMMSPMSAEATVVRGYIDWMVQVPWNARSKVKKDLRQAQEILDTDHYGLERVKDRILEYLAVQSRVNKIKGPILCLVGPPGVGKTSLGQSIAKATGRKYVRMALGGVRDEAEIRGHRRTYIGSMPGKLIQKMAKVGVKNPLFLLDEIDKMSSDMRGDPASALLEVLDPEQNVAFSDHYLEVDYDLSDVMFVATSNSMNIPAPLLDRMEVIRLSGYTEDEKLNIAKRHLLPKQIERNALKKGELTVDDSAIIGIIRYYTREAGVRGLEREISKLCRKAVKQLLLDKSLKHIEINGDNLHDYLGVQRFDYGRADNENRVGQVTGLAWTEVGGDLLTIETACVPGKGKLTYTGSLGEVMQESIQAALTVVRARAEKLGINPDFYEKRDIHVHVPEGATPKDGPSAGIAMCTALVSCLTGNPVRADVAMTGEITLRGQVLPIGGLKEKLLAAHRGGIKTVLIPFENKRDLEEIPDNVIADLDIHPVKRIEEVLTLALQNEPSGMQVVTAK
cardiac RTF act – cardiac RTF calcium sensitization | P19429+P45379 | IANBD-labeled TnC RTF fluorescence at EC20 calcium; 0% EC20 calcium, 100% full calcium | 340,000 compounds, 0.24% hits | activation, % at 7.2 µM;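 active = activation above the mean over all tested compounds plus 3 SD, cut at about 30% in these data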;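 note: rise in fluorescence read as greater calcium sensitivity of cardiac thin filaments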
E coli Lon conf – confirmation of E. coli Lon protease inhibitors; shares compounds with eLon inh; purified E. coli Lon, fluorescence polarization; inhibition, % at 7.94 µM; 1,400 compounds, 31% hits; in the data active = inhibition above about 16%
A number is an active result; i = inactive; nt = not tested or not shown; + = active, no number.

SMILES	RTF Ca sens inh	Keap1-Nrf2 PPI	LANA DNA inh	eLon inh	cardiac RTF act	E coli Lon conf
CCN(CC)S(=O)(=O)c1ccc(NC(=O)CC(NC(C)=O)c2ccccc2)cc1 (stereo not given)	i	i	i	16.8	i	i
O=C(CC1CCCC1)N1CCN(S(=O)(=O)c2ccc(F)cc2)CC1	i	i	i	i	i	nt
Cc1c2ccccc2nc2c(F)c(NCCO)c(F)c(F)c12	i	i	i	50	42	+
Cc1cc(Cl)ccc1OCc1cn2cccnc2n1	i	i	i	i	i	nt
CCc1cccc(NC(=O)CCCn2nc(CC)n3c(cc4occc43)c2=O)c1	i	i	i	29	i	i
CCOc1nc(N2CCCCC2)nc(-n2cc(-c3ccccc3)nn2)n1	i	i	i	16.1	i	i
COC(=O)c1ccsc1NC(=O)CSc1nnnn1-c1ccccc1SC	i	i	i	20	i	i
O=C(c1ccco1)N1CCN(C(=O)c2ccc(Br)o2)CC1	nt	nt	nt	i	nt	nt
COCCN(C(=O)COC(=O)/C=C/c1cccc(OC)c1)c1c(N)n(CC(C)C)c(=O)[nH]c1=O	i	i	i	i	i	nt
C=CCNc1ncnc2c1ncn2[C@H]1CN(Cc2ccccc2)C[C@@H](COC(C)=O)O1	nt	nt	nt	i	nt	nt
Cc1cc2nc3c(=O)n(CCc4ccccc4)c(=O)[nH]c3nc2cc1N	i	i	i	165.9	515.7	88.7
O=C(O)c1ccccc1C(=O)N1CCN(c2ccccc2)CC1	i	i	i	i	i	nt
CCCCC1=CC2=C(c3ccco3)C(=O)C(C)(OC(=O)c3ccc(OC)cc3)C(=O)C2=CN1Cc1ccco1 (stereo not given)	i	i	i	i	i	nt
Cc1ccc(C(=O)Nc2nc(=O)n(C(=O)c3ccccc3C)s2)cc1	i	i	i	19	i	31
CN(C)c1ccc2nc3c(=O)[nH]c(=O)nc-3n(CC(O)C(O)C(O)CO)c2c1 (stereo not given)	i	i	i	165.4	124.8	82.0
O=[N+]([O-])c1cnc(N2CCCCC2)c([N+](=O)[O-])c1	i	i	i	54.7	i	i
COc1cc(C(=O)OCC(=O)NCCC2=CCCCC2)ccc1OCC(C)C	i	i	i	i	i	nt
COc1ccc2ccn(S(=O)(=O)c3ccccc3)c2c1	i	i	i	i	i	nt
O=C(c1ccco1)[C@@H]1[C@@H]2C(=O)N(c3ccccc3)C(=O)[C@@H]2C2c3ccccc3C=CN21 (stereo not given in full)	i	i	i	24	i	33
Cn1ccc(C(=O)OCC(=O)Nc2ccccc2Cl)n1	i	i	i	i	i	nt
CCN(C(=O)COC(=O)c1ccc2c(=O)n3c(nc2c1)CCC3)C1CCS(=O)(=O)C1 (stereo not given)	i	i	i	i	i	nt
O=C(COc1cc(F)ccc1[N+](=O)[O-])NCCN1C(=O)CSC1=O	i	i	i	i	i	nt
COCCCn1cc(CN2CC(N3CCN(Cc4cccc(C)c4)CC3)CS2(=O)=O)nn1 (stereo not given)	nt	nt	nt	i	nt	nt
Cc1cc(C)nc(SCc2ccc(C(=O)NN=C3CCCC3)cc2)n1	i	i	i	i	i	nt
COc1ccccc1C(=O)NCCn1ccc2ccccc21	i	i	i	15.7	i	i
SMILES	RTF Ca sens inh	Keap1-Nrf2 PPI	LANA DNA inh	eLon inh	cardiac RTF act	E coli Lon conf
CCN(CC)S(=O)(=O)c1cccc(C(=O)N/N=C2\CCCC(=O)C2)c1	i	i	i	87.0	i	i
Cc1ccccc1CCN1CCCC(CN(C)C(=O)C(=O)c2ccco2)C1 (stereo not given)	i	i	i	i	i	nt
COc1ccc(N)c2c1C(=O)c1ccccc1C2=O	i	i	i	i	i	nt
Cc1ccc(-c2csc3nc(C)n(-n4cccc4)c(=O)c23)o1	i	i	i	20.7	i	i
CCN1CCN(C(CNS(=O)(=O)c2ccccc2)c2cccnc2)CC1 (stereo not given)	i	i	i	19	i	i
CN1CCN(c2ccccc2NC(=O)c2ccc3c(c2)OCCO3)CC1	i	i	i	16	i	i
O=C(CSc1nc2ccccc2c(=O)n1-c1ccc(F)cc1F)NC1CCS(=O)(=O)C1 (stereo not given)	nt	nt	nt	i	nt	nt
Cc1ccccc1N=Cc1cccc(O)c1O	i	i	i	15.1	i	30.3
CCC(=Nc1ccc(N)cc1)C1=C(O)C(C(=O)OC)C(C)(C)CC1=O (stereo not given)	i	i	i	20.3	i	i
O=C1CC(c2ccco2)CC2=C1C=Nc1ccccc1N2 (stereo not given)	i	i	i	i	i	nt
COC(=O)C1C=CC(OC2OC(COC(C)=O)C(OC(C)=O)C(OC(C)=O)C2OC(C)=O)n2c(=O)n(-c3ccccc3)c(=O)n21 (stereo not given)	i	i	i	i	i	nt
Cc1ccc(OCC(=O)N/N=C2\CC(=O)CC(C)(C)C2)c(Br)c1	i	i	i	15.2	i	i
Cn1c(CNC(=O)CCNC(=O)c2ccccc2F)cc(=O)n(C)c1=O	i	i	i	i	i	nt
CCN(C(=O)CN1CCCc2cc(C)ccc21)c1c(N)n(Cc2ccccc2)c(=O)[nH]c1=O	i	i	i	i	i	nt
CCCCOc1cccc(C(=O)NC(=S)Nc2cccnc2)c1	i	i	i	19.1	i	i
O=C(CN1C(=O)COc2ccc(S(=O)(=O)N3CCOCC3)cc21)Nc1cccc(Cl)c1	i	i	i	19.1	i	i
Cc1ccc(CN2CC[C@H]3C=CCc4cccc(c43)C2)cc1	i	i	i	i	i	nt
O=C(CCN1C(=O)C2C3C=CC(C3)C2C1=O)N1CCCCC1 (stereo not given)	i	i	i	i	i	nt
CCCCn1c(SCC(=O)c2ccc(O)c(O)c2)nc2ccsc2c1=O	i	i	i	i	i	nt
O=C1C2CC=C(Cl)CC2C(=O)N1CCc1ccccc1 (stereo not given)	i	i	i	25.3	i	47.9
Cc1cc2cc(CNC(=O)c3ccc(C)c([N+](=O)[O-])c3)ccc2[nH]1	i	i	i	21.5	i	i
CCOc1ccccc1OCC(=O)NN=C1CCCC(=O)C1	i	i	i	35.9	i	i
COc1ccc(C2C=C(c3ccc(Br)cc3)Nc3nc(N4C(=O)CCC4=O)nn32)cc1 (stereo not given)	i	i	i	25.1	i	i
CC(C)(C)c1cc[n+](-c2[nH]c(=O)sc2/C=N/NC(=O)c2ccccc2[O-])cc1	i	i	i	43	i	36
Cc1ccc(-c2cc(C(=O)Nc3c(C)n(C)n(-c4ccccc4)c3=O)[nH]n2)c(O)c1	i	i	i	15.3	i	i
COc1ncnc2c1NC1=C(S2)C(=NCCC(=O)O)CC(C)(C)C1	i	i	i	65	i	154
